The list is not random: actives were taken first. Their share in the collection is about 12%.
Sfp PPTase inh – blocks B. subtilis Sfp PPTase activity. Q9F4F7. Potency, µM, inactives show largest response in the series, negative = inhibition, usual class: inhibitors. 310,000 tested, 3.5% active. Biochemical Sfp PPTase activity, qHTS;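 further: the enzyme is Sfp with the accession as filed and its product quenches rhodamine fluorescence; 0% = enzyme reaction without inhibitor and -100% = no enzyme wells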
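Sfp 15 nM + cpd, 15 min RT; start w/ rhodamine-CoA 5 uM, BHQ-2-YbbR 12.5 uM (final); 50 mM Hepes pH 7.6, 10 mM MgCl2, 0.01% NP-40, 0.01% BSA; read 525/598 nm at 0 and 30 min.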
G9a block – inhibitors of human histone lysine methyltransferase G9a; Q96KQ7; G9a H3K9 monomethylation, AlphaScreen, 2 h; Potency, µM (top dose mostly 102 µM), for inactives: at the top dose activity, negative = inhibition, most hits filed as inhibitors; 350,000 tested, 8.8% active; further: on the % scale 0 is the no-effect control and ±100 the full control effect; nearly all actives have a fitted effect of over 75% in size
Target sequence (Q96KQ7 913-1193 limits assumed): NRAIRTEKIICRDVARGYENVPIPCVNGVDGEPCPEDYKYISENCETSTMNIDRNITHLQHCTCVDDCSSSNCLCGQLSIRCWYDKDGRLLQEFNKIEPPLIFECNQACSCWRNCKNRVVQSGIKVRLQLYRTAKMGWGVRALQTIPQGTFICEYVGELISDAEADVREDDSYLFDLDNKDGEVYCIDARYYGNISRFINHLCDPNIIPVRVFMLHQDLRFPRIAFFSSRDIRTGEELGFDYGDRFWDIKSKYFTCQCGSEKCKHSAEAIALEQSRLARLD
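Step 1: enzyme (final 20 nM) with compound, 15 min RT. Step 2: substrate peptide 500 nM and SAM 20 uM, 2 h RT. Step 3: anti-H3K9me1 antibody and AlphaScreen beads, 10 min, then plate read.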
BAZ2B inh – BAZ2B (human) inhibition. Q9UIF8. AlphaScreen BAZ2B-H3K14Ac peptide displacement. Potency, µM (titrated, usually from 114 µM), for inactives: at the highest dose activity change, negative = inhibition, hits mostly inhibitors. 360,000 tested, 4.4% active; further: on the % scale 0 is the no-effect control and ±100 the full control effect; nearly all actives have a fitted effect of over 60% in size
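AlphaScreen displacement of biotin-H3(5-23)K14Ac peptide (50 nM final) from BAZ2B (50 nM final) in PBS pH 7.4, 0.01% Tween-20; complex preformed 30 min RT, then compounds (top 110 uM) 30 min RT, beads 20 min dark.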
HP1b chromo inh – HP1-beta chromodomain-methylated histone interaction inhibition; P83916; AlphaScreen HP1-beta / biotin-H3K9me3 peptide binding; Potency, µM (highest dose often 114 µM), for the others: top-dose activity change, negative = inhibition, hits mostly inhibitors; 390,000 tested, 0.56% active; further: nearly all actives have a fitted effect of over 70% in size
Target sequence (P83916 whole entry, looked up): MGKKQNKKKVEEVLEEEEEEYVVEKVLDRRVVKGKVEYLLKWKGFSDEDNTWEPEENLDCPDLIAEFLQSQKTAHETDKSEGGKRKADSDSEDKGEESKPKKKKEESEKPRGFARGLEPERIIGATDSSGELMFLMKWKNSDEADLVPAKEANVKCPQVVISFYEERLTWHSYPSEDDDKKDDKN
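AlphaScreen: HP1-beta (50 nM) preformed 30 min with biotin-H3(1-18)K9me3 peptide (50 nM) in PBS pH 7.4, 0.01% Tween-20. Compound added for 30 min at RT, then streptavidin donor/nickel chelate acceptor beads (10 ug/mL) for 30 min.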
JMJD2A Tudor – blocks the human JMJD2A Tudor domain; O75164; AlphaScreen JMJD2A-Tudor / H3K4me3 peptide binding; Potency, µM (top dose mostly 114 µM), for the others: at the top dose activity change, negative = inhibition, usual class: inhibitors; 390,000 tested, 4.4% active; further: on the % scale 0 is the no-effect control and ±100 the full control effect; nearly all actives have a fitted effect of over 50% in size
An asterisk follows results filed as active; ? = inconclusive; / = no result given; [ ] = another dose, or the depositor's remark. The call rests on the fitted dose curve; in most records, active means well fitted curve in the direction sought with a large enough effect; inconclusive means small, poorly fitted or top-dose-only effect, or another doubt; inactive means no such curve, though single readings can be large; an effect the other way counts as inactive or inconclusive. Potency means the concentration at half of the fitted maximal effect.

SMILES | Sfp PPTase inh | G9a block | BAZ2B inh | HP1b chromo inh | JMJD2A Tudor
COc1cc(CNC2CCCC2)cc(Cl)c1OCc1ccc(F)cc1 | -26% | -34%[59 µM] | 1% | 23% | -11%
COc1ccc(C2N(c3ccc(C)cc3)CCN2c2ccc(C)cc2)cc1O | 12% | 18µM* | 32µM* | -16% | 28µM*
CCOc1ccc(C(=O)c2cn(CC(=O)Nc3ccc4c(c3)OCO4)c3ccc(OC)cc3c2=O)cc1 | / | ? | -21% | 7% | -22%
CC1=C([N+](=O)[O-])C(c2ccc(Cl)cc2)NC(=O)N1C (configuration not stated) | 9% | / | 3% | -13% | 20µM*
Cc1ccc(C(=O)N/C(=C\c2ccco2)C(=O)NCCCn2ccnc2)cc1C | 4% | -40%[59 µM] | 7.9µM* | 25% | 18µM*
CC(=O)C1=C(O)C(=O)N(c2ccc(O)cc2)C1c1ccc(Cl)cc1 (configuration not stated) | 12% | 71µM* | -19% | 11% | -25%
Nc1nonc1C(=O)N/N=C/c1ccc(-c2cccc(C(=O)O)c2)o1 | 56µM* | 32µM* | ? | / | /
Cc1ccc(-c2cc3nc(C)cc(NCc4ccco4)n3n2)cc1 | ? | ? | -30% | 24% | -19%
O=C(Cn1cnc2nc3c(cc2c1=O)CCCC3)N1CCN(c2ccccc2)CC1 | / | 4%[59 µM] | -2% | 21%[57 µM] | -8%
CN(C)CCCOc1cccc(Oc2ccccc2)c1 | -47% | 14µM* | ? | ? | 56µM*
Cc1cc(=O)c2c(O)c(O)ccc2o1 | 79µM* | 1.8µM* | ? | 7% | 3.2µM*
Cc1cccc(NC(=O)/C(C#N)=C/c2ccco2)c1 | / | ? | -19% | -6% | -33%
COc1cc(/C=C2\SC(N)=NC2=O)cc(Cl)c1O | 4% | 8%[0.501 µM] | -37% | 27% | -10%
Oc1ccc(Br)cc1/C=N/Nc1nc(N2CCCCC2)nc(N2CCOCC2)n1 | 6% | 15% | -13% | 37% | -13%
N#Cc1cccc(NC(=O)CNc2cccc(S(=O)(=O)N3CCCC3)c2)c1 | / | -33% | 3% | 62% | -22%
CCOC(=O)N1CCN(c2nc(-c3ccc(F)cc3)cs2)CC1 | -1% | -7%[12.7 µM] | -28% | 11% | -21%
COC(=O)c1ccc(NC(=O)CCNS(=O)(=O)c2cccc3nsnc23)cc1 | / | -10%[59 µM] | -10% | 13% | -13%
C=CCOc1ccc(CNc2ccc3[nH]c(=O)[nH]c3c2)cc1OC | 5% | 45µM* | -27% | 6% | -11%
C[C@@]1(C(=O)O)NCCc2cc(O)c(O)cc21 | 56µM* | / | / | / | /
Cc1ccc(CN2CCN(c3ccccc3)CC2)o1 | -18% | 22µM* | 50µM* | ? | 20µM*
COc1cccc(NC(=O)CN(C)C(=O)CCN2C(=O)C3CC=CCC3C2=O)c1 (configuration not stated) | / | -1% | 13% | 12% | -9%
CCCn1nnc(NC(=S)NC(=O)CC)n1 | 40µM* | 8.9µM* | -33% | ? | 2.8µM*
Cc1cccn2c(=O)c3cc(C(=O)Nc4ccc(Cl)c(Cl)c4)sc3nc12 | / | 7%[59 µM] | 1% | 36% | 9%
CN(CC(=O)Nc1ccc2c(c1)CCC2)CC(=O)Nc1ccccc1Br | 7% | 7% | 12% | 21% | 14µM*
O=[N+]([O-])c1ccc(N2N=C(c3ccco3)CC2c2ccccc2)cc1 (configuration not stated) | 50µM* | 7.9µM* | ? | -15% | -28%
SMILES | Sfp PPTase inh | G9a block | BAZ2B inh | HP1b chromo inh | JMJD2A Tudor
O=C1CCCN1CCCNc1nc2c(S(=O)(=O)c3ccccc3)nnn2c2ccc(Cl)cc12 | -19% | 19% | -4% | 33% | -10%
O=C(Cc1ccc(Cl)cc1)Nc1ccc(N2CCN(C(=O)c3ccco3)CC2)cc1 | -3% | 7.9µM* | -31% | -15% | 25%[11.4 µM]
CC(C)(C)C1CCc2onc(C(=O)Nc3cccnc3)c2C1 (configuration not stated) | 0% | 5%[12.7 µM] | -9% | 1% | -10%
CO/N=C(\C(=O)N[C@@H]1C(=O)N2C(C(=O)O)=C(COC(C)=O)CS[C@@H]12)c1csc(N)n1 | ? | -39%[12.7 µM] | / | / | /
Cc1ccc2oc3c(c(=O)c2c1)C(c1cccs1)N(CCCN(C)C)C3=O (configuration not stated) | ? | 40µM* | -23% | 18% | -22%
COc1ccccc1C(=O)NC(CCSC)C(=O)OCC(=O)NC(=O)NCc1ccco1 (configuration not stated) | -23% | -9%[59 µM] | 50µM* | -12% | ?
Cc1nnc(SCC(=O)Nc2ccc(Br)cn2)[nH]c1=O | -15% | 50µM* | 5% | 56% | -19%
